This note sets out measurements from PubChem BioAssay (Tox21).

Values joined by “and” are separate entries in the source; they are usually repeats but may differ in a detail not shown here. Equal values may be shown once. Values without a mark were called inactive. Inconclusive results are not listed. Active and inactive are the calls of the source. Unless noted, the call rests on the fitted dose curve; in most records, active means well fitted curve in the direction sought with a large enough effect in the repeat runs; inconclusive means weak or mixed curves; inactive means flat fitted curve, though single readings scatter.

Assay [1] is described as follows: qHTS assay to test for compound auto fluorescence at 535 nm (green) in HEK293 cells (AID 720680). For orientation: In qHTS, concentration-response curves come from the screen itself.
Assay [2] in a line: qHTS assay to test for compound auto fluorescence at 460 nm (blue) in HEK293 cell free culture (AID 720681). Further: potency means the concentration at half of the fitted maximal effect. The essentials:
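Test compounds were pinned into cell-free culture medium (DMEM with 10% FBS) and fluorescence was read directly at Ex/Em 405/460 nm. Signals were expressed as fluorescence equivalents of triamterene, with DMSO vehicle as control.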

A short description of assay [3]: qHTS assay to test for compound auto fluorescence at 535 nm (green) in HEK293 cell free culture (AID 720682). The essentials:
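Using fluorescein as calibrant, autofluorescence was quantified at 485/535 nm in cell-free DMEM containing 10% FBS after pintool addition of compound or vehicle.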

A short description of assay [4]: qHTS assay to test for compound auto fluorescence at 590 nm (red) in HEK293 cell free culture (AID 720683). Put shortly:
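Tox21 10K library compounds were pinned into cell-free DMEM with 10% FBS and fluorescence was read at excitation 540 nm. Activity is expressed as Rose Bengal sodium equivalency.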

Assay [5] can be described thus: qHTS assay to test for compound auto fluorescence at 590 nm (red) in HepG2 cell free culture (AID 720684). The essentials: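 Measured in medium alone (MEM containing 10% FBS) following pintool addition of compound; emission at 590 nm with 540 nm excitation, referenced to Rose Bengal sodium.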
Assay [6] is described as follows: qHTS assay to test for compound auto fluorescence at 460 nm (blue) in HepG2 cell free culture (AID 720685). Further: potency means the concentration at half of the fitted maximal effect. The essentials:
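Compound (23 nL) or DMSO pinned into cell-free MEM with 10% FBS; blue fluorescence read at 405/460 nm excitation/emission, expressed as auto-fluorescence equivalency to triamterene.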

Assay [7] in a line: qHTS assay to test for compound auto fluorescence at 535 nm (green) in HepG2 cell free culture (AID 720686).
The nature of assay [8]: qHTS assay to test for compound auto fluorescence at 460 nm (blue) in HepG2 cells (AID 720687). Further: potency means the concentration at half of the fitted maximal effect. The essentials:
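Cells (2,000/well in MEM with 10% FBS) attached overnight at 37 C, then were exposed to compound or DMSO for 1 hr at 37 C, 5% CO2. Fluorescence read at Ex/Em 405/460 nm, expressed as triamterene-equivalent signal.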

The target in assay [9] is Glucocorticoid receptor (Homo sapiens) (UniProt P04150). Nature of the assay: qHTS assay to identify small molecule agonists of the glucocorticoid receptor (GR) signaling pathway (AID 720691; active means well fitted activation curve with a large enough effect in the signal ratio in the repeat runs, not every such curve was filed as active; the % refers to the signal ratio). Put shortly: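 Reporter read-out: fluorescence intensity following 2 h room-temperature LiveBLAzer B/G FRET substrate loading. Prior step: GR-bla HeLa cells held 4 h, then treated 18 h at 37 C.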

Assay [10] has the same target. Nature of the assay: qHTS assay to identify small molecule antagonists of the glucocorticoid receptor (GR) signaling pathway (AID 720692; active means well fitted inhibition curve with a large enough effect in the signal ratio in the repeat runs, not every such curve was filed as active; the % refers to the signal ratio). Put shortly:
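Dexamethasone (5 nM final) stimulated a stably integrated GRE-beta-lactamase reporter in HeLa cells during 18 h co-incubation with compounds; signal was quantified as fluorescence intensity of B/G FRET substrate after 2 h.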
Tags describe the fitted curve by direction and shape or compound fluorescence and quenching.

Glucocorticoid receptor (Homo sapiens), sequence (P04150 whole entry, looked up): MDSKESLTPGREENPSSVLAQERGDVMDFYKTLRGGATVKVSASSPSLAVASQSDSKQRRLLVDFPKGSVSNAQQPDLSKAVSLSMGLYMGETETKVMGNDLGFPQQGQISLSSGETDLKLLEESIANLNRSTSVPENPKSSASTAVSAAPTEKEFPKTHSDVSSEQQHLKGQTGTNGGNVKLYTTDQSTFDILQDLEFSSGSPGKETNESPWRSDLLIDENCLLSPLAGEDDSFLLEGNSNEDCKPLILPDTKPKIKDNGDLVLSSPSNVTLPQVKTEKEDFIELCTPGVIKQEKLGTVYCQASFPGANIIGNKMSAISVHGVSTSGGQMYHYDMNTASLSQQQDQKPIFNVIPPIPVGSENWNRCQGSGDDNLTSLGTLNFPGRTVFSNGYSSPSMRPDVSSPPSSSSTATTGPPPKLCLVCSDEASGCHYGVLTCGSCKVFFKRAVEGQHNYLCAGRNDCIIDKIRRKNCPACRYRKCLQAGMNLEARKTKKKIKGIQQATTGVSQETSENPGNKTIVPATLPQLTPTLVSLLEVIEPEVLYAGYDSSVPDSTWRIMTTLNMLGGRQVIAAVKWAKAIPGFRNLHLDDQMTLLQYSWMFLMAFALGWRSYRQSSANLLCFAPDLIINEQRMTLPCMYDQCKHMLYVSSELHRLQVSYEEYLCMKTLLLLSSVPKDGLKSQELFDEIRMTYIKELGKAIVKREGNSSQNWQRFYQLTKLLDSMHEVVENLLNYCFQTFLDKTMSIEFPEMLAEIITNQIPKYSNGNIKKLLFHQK

Take `O=c1c(O)c(-c2ccc(O)c(O)c2)oc2cc(O)cc(O)c12`: the compound was classed as inactive in assay [1], in assay [3], in [4], in assay [5] and in [7]. Further, the Potency result in assay [2], in assay [6] and in [8] was “inactive” in each case.

As to `O=c1n(CCCN2CCN(c3cccc(Cl)c3)CC2)nc2ccccn12`, the compound was classed as inactive in assay [1], in assay [3], in assay [4], in assay [5] and in [7]. The Potency entry in assay [2], in assay [6] and in [8] was “inactive” in each case.

Consider `CC(=O)OC(C)(C)C1CC=C(C)CC1` (stereo not drawn), for which the call in assay [1], in [3], in [4], in assay [5] and in assay [7] was inactive. Moreover, the Potency entry in assay [2], in assay [6] and in assay [8] was “inactive” in each case.

`CCCCCC(C)=O`: the result in assay [1], in assay [3], in assay [4], in assay [5], in assay [7] and in assay [9] was inactive. The Potency result in assay [2], in assay [6], in assay [8] and in assay [10] was “inactive” in each case.

In the case of `Nc1nc(N)c2nc(-c3ccccc3)c(N)nc2n1`, the compound was called inactive in assay [1], in assay [3], in assay [4], in assay [5] and in assay [7]. The Potency in [2] is 12.6 µM (active) and 39.8 µM (active); in assay [6], 12.6 µM [fluorescent] (active) and 39.8 µM [fluorescent] (active); in assay [8], 12.6 µM [fluorescent] (active) and 39.8 µM [fluorescent] (active).

`CN1CCCC1=O`: the outcome in [1], in assay [3], in [4], in assay [5] and in assay [7] was inactive. For the same compound, the Potency result in assay [2], in assay [6] and in assay [8] was “inactive” each time.

For `Nc1cccc(C(F)(F)F)c1`, the outcome in assay [1], in assay [3], in assay [4], in assay [5] and in assay [7] was inactive. Besides, the Potency result in assay [2], in assay [6] and in [8] was “inactive” each time.

As to `CC(CN1c2ccccc2Sc2ccccc21)N(C)C` (stereo not drawn), the compound was classed as inactive in [1], in assay [3], in assay [4], in assay [5] and in assay [7]. The Potency entry in assay [2], in assay [6] and in assay [8] was “inactive” in each case.

Turning to `OCc1ccc(Cl)cc1Cl`, the compound was called inactive in assay [1], in [3], in [4], in [5] and in [7]. The Potency entry in [2], in assay [6] and in assay [8] was “inactive” in each case.

For the compound `OB(O)O`, the call in [1], in assay [3], in assay [4], in assay [5], in [7] and in assay [9] was inactive. The Potency entry in assay [2], in assay [6], in assay [8] and in assay [10] was “inactive” throughout.

As for `CC[N+](CC)(CC(=O)Nc1c(C)cccc1C)Cc1ccccc1`, the compound was classed as inactive in [1], in assay [3], in assay [4] and in assay [7]. The Potency entry in [2], in assay [6] and in [8] was “inactive” each time.

Regarding `Cc1cc(CC(=O)O)n(C)c1C(=O)c1ccc(Cl)cc1`, the outcome in assay [1], in [3], in assay [4], in assay [5], in [7] and in [9] was inactive. Also, the Potency entry in [2], in assay [6], in assay [8] and in assay [10] was “inactive” each time.

For `C=C(C)CC(C)(C)C`, the call in [1], in [3], in assay [4], in [5], in assay [7] and in assay [9] was inactive. The Potency result in [2], in assay [6], in assay [8] and in assay [10] was “inactive” in each case.

`O=C1O[C@H]([C@H](O)CO)C(O)=C1O`: the result in assay [1], in assay [3], in [4], in assay [5], in assay [7] and in assay [9] was inactive. Also, the Potency entry in assay [2], in assay [6], in assay [8] and in assay [10] was “inactive” in each case.

As for `CC/C(C)=N/O`, the compound was classed as inactive in [1], in [3], in [4], in [5], in assay [7] and in assay [9]. Also, the Potency entry in assay [2], in assay [6], in assay [8] and in assay [10] was “inactive” each time.

For the compound `O=C1C(N(CO)C(=O)NCO)N(CO)C(=O)N1CO` (stereo not drawn), the result in assay [1], in [3], in assay [4] and in [7] was inactive. In addition, the Potency result in assay [2], in assay [6] and in assay [8] was “inactive” each time.

On to `Cc1ccc(Cl)cc1`, for which the compound was classed as inactive in assay [1], in assay [3], in [4], in assay [5], in assay [7] and in [9]. Moreover, the Potency entry in assay [2], in assay [6], in assay [8] and in assay [10] was “inactive” each time.

`NC1CCCCC1N` (stereo not drawn): the call in assay [1], in assay [3], in assay [4], in [5], in assay [7] and in assay [9] was inactive. Besides, the Potency result in assay [2], in [6], in assay [8] and in [10] was “inactive” in each case.

Regarding `O=C(O)Cc1c[nH]c2ccccc12`, the compound was classed as inactive in assay [1], in assay [3], in [4], in assay [5], in assay [7] and in assay [9]. The Potency entry in assay [2], in assay [6], in [8] and in assay [10] was “inactive” throughout.

For `COCN(COC)c1nc(N(COC)COC)nc(N(COC)COC)n1`, the compound was called inactive in assay [1], in assay [3], in [4], in [5], in assay [7] and in [9]. Moreover, the Potency entry in [2], in [6], in assay [8] and in [10] was “inactive” throughout.

For `CC(C=O)Cc1ccc(C(C)(C)C)cc1` (stereo not drawn), the outcome in assay [1], in [3], in [4], in [5], in assay [7] and in [9] was inactive. Moreover, the Potency result in [2], in assay [6], in [8] and in assay [10] was “inactive” throughout.

With `CCCCCCCCCCCCCC(=O)O`, the result in [1], in [3], in assay [4], in assay [5], in assay [7] and in assay [9] was inactive. For the same compound, the Potency entry in [2], in assay [6], in [8] and in [10] was “inactive” throughout.

Regarding `CCCCCCCCO`, the compound was called inactive in [1], in assay [3], in [4], in assay [5], in assay [7] and in [9]. The Potency entry in [2], in assay [6], in assay [8] and in assay [10] was “inactive” throughout.

For `CCOC(=O)c1ccc(O)cc1`, the compound was classed as inactive in [1], in assay [3], in [4], in assay [5], in assay [7] and in [9]. The Potency result in assay [2], in assay [6], in assay [8] and in assay [10] was “inactive” in each case.

For `CC(=O)OC/C=C(\C)CCC=C(C)C`, the compound was called inactive in [1], in [3], in [4], in assay [5], in [7] and in assay [9]. In addition, the Potency entry in assay [2], in assay [6], in assay [8] and in [10] was “inactive” throughout.

On to `N#CCC(=O)O`, for which the result in [1], in [3], in assay [4], in assay [5], in assay [7] and in assay [9] was inactive. Moreover, the Potency result in [2], in assay [6], in assay [8] and in assay [10] was “inactive” throughout.

`CCCN(CCC)C(=O)SCC`: the outcome in assay [1], in assay [3], in assay [4], in assay [5], in assay [7] and in [9] was inactive. Besides, the Potency entry in assay [2], in [6], in [8] and in assay [10] was “inactive” each time.
